The panel holds about 83,000 compounds, 20% with a hit somewhere; the sample as a whole holds those more often.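 Single-concentration screen, 48 h exposure, 96-well plates. Endpoint: percent growth. Below 10 = active.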 A number with no mark means an inactive call. Activity calls are given as the source filed them.
What was measured:
Test in all cases: NCI-60 one-dose screen, 48 h (100 = growth as untreated, 0 = no growth, -100 = all killed)
Details in all cases: 10 µM unless noted
NCI-H23 lung = system: NCI-H23 lung
NCI-H226 lung = system: NCI-H226 lung
NCI-H322M lung = system: NCI-H322M lung
HOP-62 NSCLC = system: HOP-62 NSCLC
NCI-H460 lung = system: NCI-H460 lung
HOP-92 NSCLC = system: HOP-92 NSCLC
NCI-H522 lung = system: NCI-H522 lung
A549/ATCC NSCLC = system: A549/ATCC NSCLC
786-0 renal = system: 786-0 renal
COLO 205 colon = system: COLO 205 colon

Row | SMILES | growth (NCI-H23 lung) | growth (NCI-H226 lung) | growth (NCI-H322M lung) | growth (HOP-62 NSCLC) | growth (NCI-H460 lung) | growth (HOP-92 NSCLC) | growth (NCI-H522 lung) | growth (A549/ATCC NSCLC) | growth (786-0 renal) | growth (COLO 205 colon)
1 | COc1ccc(C(=O)c2cc(C)c(OC)c(C)c2)c(OC)c1O | 31.7% | 7.47% (active) | 45.8% | 12.9% | 2.04% (active) | -0.0707% (active) | -9.43% (active) | 14.5% | 15.2% | 66.8%
2 | CCN(CC)CCSCCCNc1c(C)cnc2cc(Cl)ccc12 | 89.8% | 100% | 90.8% | 85.2% | 96.8% | 81.6% | 102% | 95.9% | 82.7% | 61.4%
3 | O=C(O)c1cn(C2CC2)c2cc(N3CCN(C(=O)C[n+]4cccc5ccccc54)CC3)c(F)cc2c1=O | 84.4% | 101% | 102% | 98.9% | 96.6% | 95.5% | -90% (active) | 98.7% | 48.5% | 34.5%
4 | O=C(/C=C/c1ccc[nH]1)c1ccc(-n2ccc(C(F)(F)F)n2)cc1 | 90.1% | 91.5% | 72.4% | 104% | 99.1% | 96.3% | -6.16% (active) | 50.6% | 45.4% | 122%
5 | COc1ccc(/C=C/c2n[nH]c3ccc(N4CCOC4=O)cc23)cc1 | 12.4% | 6.06% (active) | 8.47% (active) | -1.37% (active) | 1.61% (active) | -8.15% (active) | 51.3% | 1.87% (active) | 11.3% | -17.4% (active)
6 | Cc1[nH]c(C(=O)Nc2ccccc2OCc2cccc(C(=O)NCCN)c2)c(Cl)c1Cl | 78% | 87.8% | 81.9% | 69.2% | 51.8% | 84.6% | 80.9% | 63.8% | 33.9% | 68.7%
7 | Cc1ccc(-c2c(Br)c(OC(=O)CO[C@@H]3C[C@H](C)CC[C@H]3C(C)C)c(-c3ccc(C)cc3C)c(Br)c2OC(=O)CO[C@H]2C[C@@H](C)CC[C@@H]2C(C)C)c(C)c1 | 98.6% | 56.2% | 103% | 94.5% | 105% | 93.6% | 79.4% | 88.9% | 96.8% | 95.3%
8 | COc1ccc(-c2nc(N/N=C/c3ccco3)nc(N3CCOCC3)c2C#N)cc1 | 81% | 84.8% | 87.1% | 68.1% | 66.4% | 49.2% | 76.9% | 81.9% | 54.7% | 85.7%
9 | COc1nccnn1 | 107% | 96.2% | 91% | 114% | 122% | 69.5% | 109% | 102% | 104% | 112%
10 | CC(=O)Nc1ccc(C(=O)Nc2cc(-c3ccccc3)ccc2N)cc1 | 86.4% | 124% | 79.5% | 67.7% | 59.7% | 69.2% | 55.6% | 74.2% | 97.9% | 35.5%
11 | COc1ccc(-c2nc(N=Nc3c(O)[nH]c4ccccc34)nc(N3CCOCC3)c2C#N)cc1 | 81.9% | 38.4% | 77.1% | 68% | 46.5% | 19.6% | 72.1% | 51.7% | 79.7% | 67.8%
12 | CC1=CC2(C)/C=C(C)/C=C\CC(O)/C=C3/C=CC(=C4C(=O)OC2(CC1C)C4=O)OC3 (stereo not given) | -97.5% (active) | 59.4% | 98.8% | 90.9% | 29.2% | -75.7% (active) | -50.5% (active) | 8.64% (active) | -92.1% (active) | -80.5% (active)
13 | C=C1C(=O)O[C@H]2[C@H]1CC/C(COC(=O)/C=C/c1c[nH]c3ccccc13)=C\CC[C@@]1(C)O[C@@H]21 | -53% (active) | -71.4% (active) | -48.2% (active) | -73.5% (active) | -70.8% (active) | -91.4% (active) | -63.1% (active) | -78.7% (active) | -90.4% (active) | -68.8% (active)
14 | COc1ccc2c(c1)OC1=C(C(=O)OC1)C2c1cc(OC)c(OC)c(OC)c1 (stereo not given) | 31.8% | 26.8% | 52.6% | 33.2% | 5.28% (active) | 74.8% | -32.5% (active) | 20.7% | 36.8% | 1.87% (active)
15 | COc1ccc(CNC(=O)COc2ccc(/C=N/Nc3nc4ccccc4s3)cc2)cc1 | 33.9% | 18% | 30.2% | 39.3% | -12.6% (active) | -24.8% (active) | 31.1% | 26.5% | -6.47% (active) | 64%
16 | N#Cc1c(NC(=O)c2cccc(Br)c2)sc2c1CCCC2 | 91% | 89.8% | 79.1% | 83.3% | 75.3% | 86.2% | 75.9% | 75.2% | 82.6% | 94.2%
17 | COc1c(Cl)cc(Cl)c2ccc(C=C3C(=O)NC(=S)NC3=O)nc12 | 101% | 100% | 113% | 93.7% | 103% | 116% | 92% | 104% | -90.9% (active) | 113%
18 | Cc1cccc(Oc2ccc(Nc3ncnc4ccc(NC(=O)CN(C)C)cc34)cc2Cl)c1 | 78.4% | 93.1% | 17.4% | 59.3% | 0.249% (active) | 23.5% | 30% | 40.4% | 47.9% | -15.8% (active)
19 | COc1cc(C(=O)/C=C/c2c(C)n([O-])c3ccc(Cl)cc3[n+]2=O)cc(OC)c1OC | 72% | 93.2% | 102% | 82% | 83% | -31.2% (active) | -77.3% (active) | 81.5% | 61.7% | 36.4%
20 | COc1cccc2c1C(=O)c1c(O)c3c(c(O)c1C2=O)C[C@@](O)(C(=O)CO)C[C@@H]3O[C@H]1C[C@H](N)[C@@H](O)[C@H](C)O1 | -25% (active) | -41.8% (active) | 13.6% | -18% (active) | 1.64% (active) | -26% (active) | -55.2% (active) | -22.5% (active) | 12.1% | -86.6% (active)
21 | C#CCn1cc(C=C2C(=O)NC(=S)NC2=O)c2cc(Cl)ccc21 | -4.83% (active) | 61.6% | 80.3% | -5.32% (active) | 14.6% | 48.4% | 51.1% | 98.3% | -54.2% (active) | 33.2%
22 | CN1CCN(CCCOc2ccc3ncnc(Nc4ccc(Oc5cccc(C(F)(F)F)c5)c(Cl)c4)c3c2)CC1 | 44.4% | 85.6% | 11.3% | 1.07% (active) | -66.9% (active) | 29.4% | -3.31% (active) | 21.5% | -81% (active) | -51.8% (active)
23 | COc1ccc(C(=O)/C=C/c2ccc(OCc3ccccc3)c(OC)c2)cc1OC | 59.8% | 75.8% | 43.2% | 31.4% | 47% | 11.5% | 28.9% | 13.6% | 87.9% | 74.6%
24 | COc1cc(/C=C/C(=O)c2c(C)oc3nc[nH]c(=O)c23)ccc1O | 98.7% | 102% | 98.3% | 93.9% | 103% | 116% | 101% | 101% | 102% | 102%
